Results on 25 molecules are retold here after PubChem BioAssay (Tox21).

Records with an inconclusive call do not appear. Activity calls are given as the source filed them. Unless noted, calls come from the whole dose curve; as a rule, active = well fitted curve in the direction sought with a large enough effect in the repeat runs; inconclusive = weak or mixed curves; inactive = no such curve, though single readings can be large; an effect the other way counts as inactive or inconclusive.

Assay [1] is described as follows: qHTS assay to identify small molecule agonists of the estrogen receptor alpha (ER-alpha) signaling pathway in the presence of an antagonist - cell viability counter screen (AID 1259386).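 Note: cells exposed to compounds for 22 h at 37 °C before the viability read; nearly all actives have a fitted effect of over 30% in size.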 Note: potency is the fitted concentration of half-maximal effect. In a few lines: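 The test measures whether compounds kill ER-alpha reporter cells (VM7Luc4E2) under antagonist co-treatment (ICI-182,780, 10.0nM). Fluorescence from CellTiter-Fluor is read after a 22hr exposure.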

The target of assay [2] is Progesterone receptor (Homo sapiens) (UniProt P06401). In words: qHTS assay to identify small molecule agonists of the progesterone receptor (PR) signaling pathway (AID 1346784; calls by dose curve; note: nearly all actives have a fitted effect of over 30% in size; note: potency is the fitted concentration of half-maximal effect). In a few lines: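 The screen uses PR-UAS-bla HEK 293T cells in charcoal-stripped serum (2%). Compounds are applied for 16 hr at 37C after a 6 hr pre-incubation, and reporter activity is detected with a FRET beta-lactamase substrate after 2 hr at room temperature.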
Chain of Progesterone receptor (Homo sapiens) (P06401 whole entry, looked up): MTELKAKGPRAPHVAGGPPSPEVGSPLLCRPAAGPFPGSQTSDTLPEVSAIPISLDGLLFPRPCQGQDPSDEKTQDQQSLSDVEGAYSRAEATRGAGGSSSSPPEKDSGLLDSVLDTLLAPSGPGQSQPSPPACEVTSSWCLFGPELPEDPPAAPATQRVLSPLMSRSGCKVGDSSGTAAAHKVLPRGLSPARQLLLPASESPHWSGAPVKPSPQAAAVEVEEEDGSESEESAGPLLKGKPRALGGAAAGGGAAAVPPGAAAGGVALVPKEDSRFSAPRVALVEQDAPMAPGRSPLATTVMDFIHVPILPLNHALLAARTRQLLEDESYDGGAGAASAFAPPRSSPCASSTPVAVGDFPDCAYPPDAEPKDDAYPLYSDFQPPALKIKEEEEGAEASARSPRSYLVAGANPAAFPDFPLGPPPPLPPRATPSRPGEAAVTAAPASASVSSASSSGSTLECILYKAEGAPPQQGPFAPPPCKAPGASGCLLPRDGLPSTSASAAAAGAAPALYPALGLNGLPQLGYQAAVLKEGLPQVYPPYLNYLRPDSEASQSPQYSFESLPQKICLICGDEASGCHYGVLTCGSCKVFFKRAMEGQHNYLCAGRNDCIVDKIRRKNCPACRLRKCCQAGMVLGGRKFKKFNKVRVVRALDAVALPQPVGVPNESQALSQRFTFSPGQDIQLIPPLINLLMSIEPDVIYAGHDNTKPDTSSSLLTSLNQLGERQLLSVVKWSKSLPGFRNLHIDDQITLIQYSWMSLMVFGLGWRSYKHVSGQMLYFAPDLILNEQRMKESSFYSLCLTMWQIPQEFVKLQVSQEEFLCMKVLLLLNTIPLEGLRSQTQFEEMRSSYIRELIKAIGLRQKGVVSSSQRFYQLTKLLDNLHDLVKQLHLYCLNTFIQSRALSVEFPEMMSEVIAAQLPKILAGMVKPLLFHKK
(In qHTS, concentration-response curves come from the screen itself.)

The target is the same in assay [3]. In words: qHTS assay to identify small molecule antagonists of the progesterone receptor (PR) signaling pathway (AID 1346795; active = well fitted inhibition curve with a large enough effect in the signal ratio in the repeat runs, not every such curve was filed as active; the % refers to the signal ratio; note: potency is the fitted concentration of half-maximal effect). In short, it runs like this: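 After 6 hr plating at 37C in 2% stripped-serum medium, PR-UAS-bla HEK293T cells got compounds, then 1 nM R5020. Sixteen hours later, LiveBLAzer substrate was applied for 2 hr at room temperature and fluorescence was recorded.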

Assay [4] can be described thus: qHTS assay to identify small molecule antagonists of the progesterone receptor (PR) signaling pathway - cell viability counter screen (AID 1346798). Note: nearly all actives have a fitted effect of over 50% in size. Note: potency is the fitted concentration of half-maximal effect. In short, it runs like this: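 Viability was determined by ATP-based luminescence (CellTiter-Glo) in PR-UAS-bla HEK293T cells cultured in 2% charcoal-stripped serum and incubated 16 hr with compounds under R5020 stimulation.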

A short description of assay [5]: qHTS assay to identify small molecule agonists of the progesterone receptor (PR) signaling pathway - cell viability counter screen (AID 1346799; calls by dose curve; note: nearly all actives have a fitted effect of over 45% in size; note: potency is the fitted concentration of half-maximal effect). In a few lines: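 Viability was scored by ATP luminescence (CellTiter-Glo, 30 min, room temperature) in the same wells used for the reporter readout, after 16 hr compound exposure of PR-UAS-bla HEK293T cells.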
Assay [6] is described as follows: qHTS assay to identify small molecule antagonists of the TGF-beta/Smad signaling pathway - cell viability counter screen (AID 1346824). Note: nearly all actives have a fitted effect of over 50% in size. In short, it runs like this: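 Cytotoxicity counter-screen run in the same wells as the beta-lactamase Smad reporter read: CellTiter-Glo luminescence after 30 min at room temperature. HEK 293T SBE-bla cells had 5 hr compound exposure at 37 C with TGF-beta1 (0.25 ng/mL stock).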

A short description of assay [7]: qHTS assay to identify small molecule agonists of the TGF-beta/Smad signaling pathway - cell viability counter screen (AID 1346829). Note: top concentration of the series differs between compounds; nearly all actives have a fitted effect of over 45% in size. In a few lines:
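HEK 293T SBE-bla line, 5 hr compound exposure at 37 C, multiplexed CellTiter-Glo viability read by luminescence.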

Assay [8] is described as follows: qHTS assay to identify small molecule agonists of the TGF-beta/Smad signaling pathway (AID 1346859; active = well fitted activation curve with a large enough effect in the signal ratio in the repeat runs, not every such curve was filed as active; the % refers to the signal ratio; note: series mostly up to about 77 µM). In short, it runs like this:
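Dual-wavelength fluorescence (460/530 nm emission) quantified beta-lactamase expression under the Smad binding element in HEK 293T cells following 5 hr compound treatment at 37 C.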

Assay [9] concerns the target Thyrotropin receptor (Homo sapiens) (UniProt P16473). In words: qHTS assay to identify small molecule antagonists of the thyroid stimulating hormone receptor (TSHR) signaling pathway (AID 1259385; calls by dose curve; note: nearly all actives have a fitted effect of over 20% in size). In short, it runs like this:
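Antagonist mode: compound-treated TSHR-expressing HEK293 cells were stimulated with 1.5 ng/mL TSH (final) in presence of Ro20-1724 for 30 min at RT. HTRF cAMP detection after 1 h; each compound tested at 15 concentrations, triplicate.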

Assay [10] deals with Thyrotropin-releasing hormone receptor (Homo sapiens) (UniProt P34981). In words: qHTS assay to identify small molecule antagonists of the thyrotropin-releasing hormone receptor (TRHR) signaling pathway (AID 1346877; active = well fitted inhibition curve with a large enough effect in the repeat runs, not every such curve was filed as active; note: series mostly up to about 51 µM). In short, it runs like this:
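Overnight-plated (18 h, 37 °C) HEK293 cells expressing TRHR were dye-loaded 2 h, treated with compound, then stimulated with TRH at 1 nM final. Fluorescence intensity was captured every second for 3 min.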

Chain of Thyrotropin receptor (Homo sapiens) (P16473 whole entry, looked up): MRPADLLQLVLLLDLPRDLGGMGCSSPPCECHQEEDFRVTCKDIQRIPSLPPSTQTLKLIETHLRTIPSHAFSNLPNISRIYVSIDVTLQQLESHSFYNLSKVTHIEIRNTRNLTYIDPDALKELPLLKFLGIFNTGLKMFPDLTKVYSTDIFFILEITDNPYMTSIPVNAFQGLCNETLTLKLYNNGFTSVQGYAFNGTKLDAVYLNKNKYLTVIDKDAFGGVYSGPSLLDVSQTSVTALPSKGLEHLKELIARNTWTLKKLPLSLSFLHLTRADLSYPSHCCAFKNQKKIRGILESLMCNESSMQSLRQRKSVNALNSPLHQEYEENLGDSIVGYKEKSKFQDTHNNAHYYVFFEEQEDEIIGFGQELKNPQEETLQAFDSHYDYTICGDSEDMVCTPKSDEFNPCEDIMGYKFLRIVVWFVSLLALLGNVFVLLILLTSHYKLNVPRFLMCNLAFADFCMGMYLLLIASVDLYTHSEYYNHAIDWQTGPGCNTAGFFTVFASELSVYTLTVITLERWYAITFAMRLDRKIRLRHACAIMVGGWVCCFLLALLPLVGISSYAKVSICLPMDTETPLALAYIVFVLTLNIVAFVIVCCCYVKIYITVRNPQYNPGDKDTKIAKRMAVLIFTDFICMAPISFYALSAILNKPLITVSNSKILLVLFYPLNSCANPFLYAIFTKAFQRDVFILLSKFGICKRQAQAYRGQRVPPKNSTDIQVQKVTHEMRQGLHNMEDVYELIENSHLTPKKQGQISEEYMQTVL
Chain of Thyrotropin-releasing hormone receptor (Homo sapiens) (P34981 whole entry, looked up): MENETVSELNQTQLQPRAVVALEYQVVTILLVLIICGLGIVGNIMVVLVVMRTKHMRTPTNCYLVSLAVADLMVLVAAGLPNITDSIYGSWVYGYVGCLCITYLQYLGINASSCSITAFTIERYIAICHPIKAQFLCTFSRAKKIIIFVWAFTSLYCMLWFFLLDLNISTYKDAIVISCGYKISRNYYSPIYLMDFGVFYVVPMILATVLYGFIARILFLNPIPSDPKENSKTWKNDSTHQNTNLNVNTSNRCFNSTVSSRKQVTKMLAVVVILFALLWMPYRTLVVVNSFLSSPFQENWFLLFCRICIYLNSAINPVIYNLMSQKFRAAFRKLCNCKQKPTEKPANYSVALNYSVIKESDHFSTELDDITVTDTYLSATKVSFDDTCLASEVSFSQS

Consider `CCc1ccc(C)cc1`, for which the Potency result in assay [1], in assay [2], in assay [3], in assay [4], in assay [5] and in assay [7] was “inactive” each time. Further, the Potency result in assay [8] was “inactive”. In addition, the outcome in assay [6] was inactive.
With `CC(C)OC(=O)c1ccccc1C(=O)OC(C)C`, the Potency entry in [9], in [1], in assay [7] and in [8] was “inactive” throughout. Moreover, the Potency in assay [4] was 61.1 µM (active); in assay [5], 43.3 µM (active). Besides, the outcome in [10] was inactive.
As for `COc1cc(S(=O)(=O)Nc2ccccc2)c(OC)cc1N`, the Potency entry in assay [9], in assay [1], in assay [3], in assay [4] and in assay [7] was “inactive” throughout. For the same molecule, the call in assay [6] and in assay [10] was inactive.
`O=C(O)CN1C(=O)c2cccc3cccc(c23)C1=O`: the Potency result in assay [9], in assay [1], in assay [4], in assay [5], in [7] and in assay [8] was “inactive” in each case. Also, the outcome in assay [6] and in [10] was inactive.
As to `CC[C@H]1OC(=O)[C@H](C)[C@@H](O[C@H]2C[C@@](C)(OC)[C@@H](O)[C@H](C)O2)[C@H](C)[C@@H](O[C@@H]2O[C@H](C)C[C@H](N(C)C)[C@H]2O)[C@](C)(O)C[C@@H](C)/C(=N\OCOCCOC)[C@H](C)[C@@H](O)[C@]1(C)O`, the Potency result in assay [9], in assay [3], in assay [4] and in [7] was “inactive” throughout. For the same molecule, the Potency in [1] was 7.19 µM (active). In addition, the call in [6] was inactive.
For `CCCCCCCC/C=C\CCCCCCCC(=O)OCCO`, the Potency result in assay [9], in [1], in assay [3], in [4], in assay [5] and in assay [7] was “inactive” each time. For the same molecule, the Potency result in assay [8] is “inactive”. Further, the molecule was called inactive in assay [10].
With `COc1ccc(N)c([N+](=O)[O-])c1`, the Potency result in assay [9], in [2], in [3], in assay [4], in assay [5] and in [7] was “inactive” throughout. The call in [6] and in assay [10] was inactive.
As for `COc1cc(NCc2ccc3nc(N)nc(N)c3c2C)cc(OC)c1OC`, the Potency entry in [9], in [2], in assay [4] and in assay [5] was “inactive” throughout. The call in [10] was inactive.
Take `CCOC(=O)N1CCC(Nc2ccc(Cl)cc2N)CC1`: the Potency result in [9], in assay [1], in [4], in assay [5], in assay [7] and in [8] was “inactive” in each case. Besides, the result in assay [6] and in assay [10] was inactive.
For `COc1ccc(-c2cc(C(F)F)nn2-c2ccc(S(N)(=O)=O)cc2)cc1F`, the Potency result in assay [1], in assay [2], in [5] and in [7] was “inactive” in each case. Moreover, in [6], the molecule was called inactive.
For the molecule `COc1cc(C(C)=O)ccc1OCCCN1CCC(c2noc3cc(F)ccc23)CC1`, the Potency result in assay [1], in [3], in assay [4], in assay [5], in assay [7] and in assay [8] was “inactive” each time. In addition, in assay [6], the call was inactive.
In the case of `CC(CO)(CO)C(=O)O`, the Potency result in assay [1], in assay [2], in assay [4], in assay [5], in [7] and in [8] was “inactive” in each case. The call in assay [6] was inactive.
As to `Nc1ccc(F)cc1`, the Potency entry in assay [1], in assay [3], in assay [4], in [5], in assay [7] and in assay [8] was “inactive” in each case. Besides, the Potency in assay [2] is 28.5 µM (active). Further, the molecule was classed as inactive in [6] and in assay [10].
Consider `CC(=O)OCC(C)C`, for which the Potency entry in [1], in [2], in assay [3], in [4], in assay [5] and in assay [7] was “inactive” each time. The molecule was called inactive in assay [6] and in assay [10].
In the case of `Cc1c(C2(c3cc(Br)c(O)c(Br)c3C)OS(=O)(=O)c3ccccc32)cc(Br)c(O)c1Br`, the Potency was 13.3 µM (active) in [1] and 18.8 µM (active) in [4]. Further, the Potency entry in [2], in assay [7] and in assay [8] was “inactive” throughout. In addition, the outcome in assay [10] was inactive.
Take `CC(C)Cc1ccc(CC(=O)O)cc1`: the Potency result in assay [1], in [2], in [7] and in assay [8] was “inactive” throughout. For the same molecule, the Potency in assay [4] is 29.8 µM (active). In addition, the outcome in assay [10] was inactive.
For the molecule `CC1CCc2nccnc21` (centres undefined), the Potency entry in [1], in assay [3], in assay [4], in [5], in assay [7] and in assay [8] was “inactive” in each case. For the same molecule, the outcome in assay [6] and in assay [10] was inactive.
On to `Cc1ccc2nc(N)[nH]c(=O)c2c1Sc1ccncc1`, for which the Potency entry in assay [1], in assay [4], in assay [5], in assay [7] and in assay [8] was “inactive” each time. The molecule was classed as inactive in assay [6] and in assay [10].
On to `Nc1cccc2c(N)cccc12`, for which the Potency in assay [1] was 48.6 µM (active); in [2], 1.93 µM (active). Besides, the molecule was classed as inactive in assay [6]. Also, the Potency entry in assay [7] and in assay [8] was “inactive” each time.
For the molecule `O=c1[nH]c2cc(C(F)(F)F)c(N3CCOCC3)cc2n(CP(=O)(O)O)c1=O`, the Potency result in [1], in assay [2], in [3], in assay [4], in assay [5] and in [7] was “inactive” in each case. In addition, the Potency result in [8] was “inactive”. Also, the outcome in assay [6] and in assay [10] was inactive.
`O=[N+]([O-])C1(Br)COCOC1`: the Potency result in [1], in assay [2], in [3], in assay [4], in assay [5] and in assay [7] was “inactive” in each case. In addition, the Potency entry in assay [8] is “inactive”. Also, the result in assay [6] and in assay [10] was inactive.
On to `O=C(Oc1ccccc1)c1ccc2ccccc2c1O`, for which the Potency entry in assay [1], in assay [2], in [4], in assay [7] and in assay [8] was “inactive” in each case. The Potency in [3] was 30.6 µM (active). The call in assay [6] was inactive.
Regarding `CCOC(=O)C(C)O` (centres undefined), the Potency result in [1], in assay [3], in assay [4], in [5], in assay [7] and in assay [8] was “inactive” each time. Also, in assay [6], the molecule was classed as inactive.
With `CCN(CC)c1cccc(O)c1`, the Potency result in assay [1], in [4], in assay [5] and in assay [7] was “inactive” in each case. In assay [6], the molecule was classed as inactive.
For `COc1ccc(C(=O)NCc2ccc(OCCN(C)C)cc2)cc1OC`, the Potency entry in assay [1], in [2], in assay [3], in [4], in [5] and in [7] was “inactive” throughout. The Potency entry in [8] is “inactive”. The outcome in assay [6] and in assay [10] was inactive.
